Compounds with a hit are over-represented: about 3.4% of the library has one in this group of screens.
Mcl1 Noxa PPI: Mcl-1/Noxa binding inhibitors, primary screen, biochemical, TR-FRET, 1536-well; TR-FRET Mcl-1/Noxa peptide binding, 2 h; inhibition, % at 21.7 µM; 220,000 compounds, 1.5% hits; AID 1022, 2008;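 active = compounds that cut the protein-peptide binding signal by more than 50% relative to plate controls in a single-dose test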;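 note: His-tagged Mcl-1 with rhodamine Noxa BH3 peptide and terbium anti-His antibody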
Mcl1 Bid PPI: Mcl-1/Bid binding inhibitors, primary screen, biochemical, TR-FRET, 1536-well; Induced myeloid leukemia cell differentiation protein Mcl-1 (Homo sapiens), Q07820; TR-FRET Mcl-1/Bid-Dy647 peptide binding; inhibition, % at 21.7 µM; 220,000 compounds, 0.97% hits;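 active = compounds that cut the binding signal by more than half at the single screening dose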;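 note: His-tagged Mcl-1 with europium anti-His antibody binding Bid BH3 peptide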
Bim-Mcl-1: inhibitors of Bim peptide binding to Mcl-1, primary screen, biochemical, bead-based flow cytometry, multiplex; Induced myeloid leukemia cell differentiation protein Mcl-1 (Homo sapiens), Q07820; Bim peptide-Mcl-1 binding; inhibition, % at 10 µM; 190,000 compounds, 0.1% hits; AID 1009, 2008; in the data active = inhibition above about 40%
m-calpain inh: inhibitors of pig calpain II, primary screen, biochemical, fluorogenic peptide substrate, 1536-well | purified calpain II, 30 min | inhibition, % at 16 µM | 220,000 compounds, 0.37% hits | AID 1236, 2008;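 active = inhibition above about 50%, limit read from the data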
14-3-3 Bad PPI: inhibitors of 14-3-3 zeta/Bad binding, primary screen, biochemical, TR-FRET, bovine 14-3-3 zeta; 14-3-3 protein zeta/delta (Bos taurus), P63103; TR-FRET 14-3-3zeta/Dy647-pBad peptide displacement, 1 h; inhibition, % at 21.7 µM; 220,000 compounds, 0.71% hits; AID 781, 2007;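 active = inhibition above about 70%, limit read from the data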
Target sequence (P63103 whole entry, looked up): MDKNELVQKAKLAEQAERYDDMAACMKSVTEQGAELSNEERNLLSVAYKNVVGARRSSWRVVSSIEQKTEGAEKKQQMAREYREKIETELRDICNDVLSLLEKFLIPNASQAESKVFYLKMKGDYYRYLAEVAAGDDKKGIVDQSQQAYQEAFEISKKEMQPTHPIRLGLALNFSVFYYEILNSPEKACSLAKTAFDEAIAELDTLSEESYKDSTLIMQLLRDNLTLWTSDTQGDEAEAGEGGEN
NCF1 inh: p47phox/p22phox peptide binding inhibitors, primary screen, biochemical, uHTS, NADPH oxidase regulatory subunit. Neutrophil cytosol factor 1 (Homo sapiens), P14598. fluorescence polarization, 2 h. inhibition, % at 24.7 µM. 220,000 compounds, 0.53% hits. AID 1274, 2008;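 active = inhibition above about 30%, limit read from the data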
Each line names hits and unclear results; the compound was inactive in the other large screens; [ ] = another dose, or the depositor's remark.

O=C(O)c1ccc(Cl)c(S(=O)(=O)Nc2ccc3[nH]c(=O)[nH]c3c2)c1	Mcl1 Noxa PPI 55.9 (no result: Bim-Mcl-1)
Fc1cccc(Cl)c1CSc1ccc(-c2cccnc2)nn1	m-calpain inh 64.2
Cn1c(=O)[nH]c(=O)c2[nH]c(N(Cc3ccccc3)Cc3ccccc3)nc21	m-calpain inh 65
Cc1ccc(C)c(N2CCN(C(=O)Cc3c(C(=O)O)[nH]c4ccc(Cl)cc34)CC2)c1	none (no result: Bim-Mcl-1)
O=C(Cc1cnc2ncnn2c1)N1CCc2c([nH]c3ccccc23)C1c1ccccn1 (stereo unspecified)	none
CC(/C=N/n1c(-c2ccc(Cl)cc2)n[nH]c1=S)=C\c1ccco1	Mcl1 Noxa PPI 64
O=C(CNC(=O)c1ccccc1Br)N/N=C/c1ccccc1O	none
CCOC(=O)NC(=O)CSc1nc(-c2ccc(C)c(C)c2)cn1-c1ccccc1	none
CSc1cccc(NC(=O)CSc2ccc(C)cc2)c1	none
CN(C)c1ccc(CC(=O)c2nc3ccccc3s2)cc1	Mcl1 Noxa PPI 75.9
CCN(CC)CCn1c2ccccc2c2nc3ccc([N+](=O)[O-])cc3cc21	none (no result: Bim-Mcl-1)
CN(CCO)S(=O)(=O)c1ccc2c(c1)C(=NO)c1cc(S(=O)(=O)N(C)CCO)ccc1-2	Mcl1 Bid PPI 83.1
CCOC(=O)N1CCC(=NNC(=O)COc2cccc(C)c2)CC1	none
C=CCN1C(=O)/C(=C2/Sc3ccc(OC)cc3N2C)SC1=Nc1ccccc1	none
Cc1ccc(C(=O)OCc2nnc(-c3ccccc3)o2)o1	none
O=C(NC1CCCCCC1)C1Cc2ccccc2CN1C(=O)c1ccco1 (stereo unspecified)	none
COc1ccc(C(=O)NC=C2C(=O)OC(C)(C)OC2=O)cc1	none
NS(=O)(=O)c1ccc(N/N=C/c2ccc(O)c(O)c2O)c([N+](=O)[O-])c1	Mcl1 Bid PPI 95.4, 14-3-3 Bad PPI 89.0 (no result: Bim-Mcl-1)
COc1ccc(-c2cc(-c3ccccc3)nc(SCC(=O)Nc3ncc(C)s3)c2C#N)cc1	none
CCOc1ccc(C(=O)NCCC2=CCCCC2)cc1OCC	none
Cn1c(N)c(C(=O)COC(=O)CCCc2nc3ccccc3s2)c(=O)n(C)c1=O	m-calpain inh 50.7
Cc1nn(-c2ccccc2)c(C)c1/C=N/n1c(-c2ccc(Cl)cc2)n[nH]c1=S	Mcl1 Noxa PPI 53
FC(F)(F)C1=CC(c2ccccc2)=NCCN1	Mcl1 Noxa PPI 88.5
COc1ccc(-c2nc(N)n(C(=O)c3cccs3)n2)cc1	none
S=c1[nH]nc(Cc2noc3ccccc23)n1-c1ccc(Cl)cc1	Mcl1 Bid PPI 54
O=C(Nc1nnc(SCc2c(Cl)cccc2Cl)s1)c1ccc2ncsc2c1	14-3-3 Bad PPI 93
Cc1cc(C)c2c(=O)n(CC(=O)NCCCN3CCN(c4ccccc4F)CC3)sc2n1	NCF1 inh 51
COc1ccc(/C=C2\SC(=S)NC2=O)cc1OS(=O)(=O)c1ccc(NC(C)=O)cc1	none
NS(=O)(=O)c1ccc(CCNC(=O)c2ccc(Cn3c(=O)[nH]c4ccccc4c3=O)cc2)cc1	none
CCn1c(C)nc2cc(C(N)=O)ccc21	none (no result: Bim-Mcl-1)
CCC(C(=O)NC1CCCC1)N(C(=O)Cn1nnc(-c2ccc(C)o2)n1)c1cnc2ccccc2c1 (stereo unspecified)	14-3-3 Bad PPI 78
CCOC(=O)N1CCN(C(=S)Nc2ccc3nc(N4CCN(CC)CC4)cc(C)c3c2)CC1	none
CC1=C(C(=O)OCc2ccccc2)C(c2cccs2)N2C(=O)CCSC2=N1 (stereo unspecified)	m-calpain inh 61
COc1ccc2nc(NC(=O)CSc3nnc(N)s3)sc2c1	Mcl1 Noxa PPI 53.7

Source: PubChem (several laboratories)
